Screens from PubChem BioAssay.
Sampled rows, rich in hits. Any-hit rate of the full collection: about 4.1%.
Sm TGR block: qHTS Assay for the Inhibitors of Schistosoma Mansoni Peroxiredoxins | purified TGR, DTNB reduction, TNB absorbance 405 nm | Potency, µM (highest dose often 114 µM), for inactives: top-dose activity change, negative = inhibition, usual class: inhibitors | Schistosoma mansoni thioredoxin glutathione reductase (TGR), Q962Y6 | actives 3% (n = 360,000) | AID 485364, 2010; further: nearly all actives have a fitted effect of over 60% in size
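Kinetic colorimetric format: TGR-catalysed, NADPH-driven DTNB reduction monitored via TNB absorbance. Enzyme dispensed at 20 nM; compound exposure 15 min at room temperature before reaction start.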
AmpC detergent: qHTS Inhibitors of AmpC Beta-Lactamase (assay with detergent); actives 0.041% (n = 370,000); AmpC hydrolysis of nitrocefin, absorbance 480 nm, 0.01% Triton; P00811; Potency, µM (doses to about 114 µM), without a hit: top-dose activity change, negative = inhibition, usual class: inhibitors;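 further: 0% = no-compound wells and -100% = no-enzyme wells; nearly all actives have a fitted effect of over 25% in size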
Target sequence (P00811 whole entry, looked up): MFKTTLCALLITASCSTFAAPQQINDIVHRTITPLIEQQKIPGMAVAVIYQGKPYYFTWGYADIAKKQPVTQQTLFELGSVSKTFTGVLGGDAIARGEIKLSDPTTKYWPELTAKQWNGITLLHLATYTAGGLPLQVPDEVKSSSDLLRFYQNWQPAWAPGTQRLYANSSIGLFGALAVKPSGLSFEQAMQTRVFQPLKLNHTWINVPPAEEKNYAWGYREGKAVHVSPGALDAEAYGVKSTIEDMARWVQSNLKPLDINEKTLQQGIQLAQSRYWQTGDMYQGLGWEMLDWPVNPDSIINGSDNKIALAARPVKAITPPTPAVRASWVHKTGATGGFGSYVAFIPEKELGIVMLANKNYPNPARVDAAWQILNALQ
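20 mM phosphate pH 7.0 + 0.01% (detergent screen) or 0.0001% Triton X-100; 5.3 nM AmpC reagent; cpd preinc 15 min RT; nitrocefin (800 uM stock) to start; A480 q20 s × 4 min; Activity was normalised to no-enzyme and no-compound control wells.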
AmpC inh no detg: qHTS Inhibitors of AmpC Beta-Lactamase (assay without detergent). P00811. AmpC nitrocefin hydrolysis, absorbance 480 nm, 0.0001% Triton. Potency, µM (highest dose often 57.1 µM), without a hit: top-dose activity change, negative = inhibition, usual class: inhibitors. actives 0.52% (n = 330,000);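 further: plate controls were no compound for no effect and no enzyme for full effect; nearly all actives have a fitted effect of over 20% in size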
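AmpC (5.3 nM in the dispensed reagent) in 20 mM phosphate pH 7.0 with 0.01% (detergent screen) or 0.0001% Triton X-100 was preincubated with compounds for 15 min at room temperature. Nitrocefin was then added from an 800 uM solution, and hydrolysis was followed at 480 nm.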
AMA1 RON2 block: qHTS for Inhibitors of AMA1-RON; Towards Development of Antimalarial Drug Lead: Primary Screen. AlphaScreen AMA1-biotinylated RON2 peptide binding. Potency, µM (top dose mostly 58.2 µM), inactives show at the highest dose activity change, negative = inhibition, hits mostly inhibitors. actives 0.2% (n = 360,000);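 further: 0% = vehicle wells and -100% = peptide control; nearly all actives have a fitted effect of over 45% in size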
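AMA1 (3D7) with his tag at 25 nM final met compounds first, then biotinylated RON2 peptide at 25 nM; detection used donor plus acceptor beads, 10 µg/mL apiece, read by AlphaScreen after 30 min at room temperature.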
FMDV inh: High Throughput Screening for Foot and Mouth Disease Virus Antivirals; FMDV antiviral cell-based qHTS; Potency, µM (doses to about 57.9 µM), for inactives: at the top dose activity change, negative = inhibition, actives largely listed as inhibitors; actives 1.2% (n = 410,000); calls by dose curve; tested in HEK293T cells; further: read-out not given here; nearly all actives have a fitted effect of over 45% in size
The depositor's hits bear a star; ? = inconclusive; . = no result given; [ ] = another dose, or the depositor's remark. Unless noted, the call rests on the fitted dose curve; in most records, active means well fitted curve in the direction sought with a large enough effect; inconclusive means small, poorly fitted or top-dose-only effect, or another doubt; inactive means no such curve, though single readings can be large; an effect the other way counts as inactive or inconclusive. Unless noted, on the % scale 0 is the no-effect control and ±100 the full control effect; potency means the concentration at half of the fitted maximal effect.

SMILES | Sm TGR block | AmpC detergent | AmpC inh no detg | AMA1 RON2 block | FMDV inh
COc1ccc(CCN(C)C(=O)COC(=O)/C=C/c2ccc(C)o2)cc1OC | 16µM* | -11% | 124% | -11% | -10%
CCn1c(C)nc2cc(C(=O)N/N=C/c3ccc(O)c(O)c3O)ccc21 | . | 2% | -1% | 14µM* | -27%
Oc1ccc(/C=N/N2CCCCC2)cc1O | 2.8µM* | 2% | -21% | 11% | 23%
Cc1cccc(NC(=O)c2cnc3sccn3c2=O)c1C | -1% | ? | 2.8µM* | . | .
Cc1ccc(CNC(=O)c2cc3c(C)nc4ccccc4c3o2)cc1 | -5% | ? | ? | 4% | 13µM*
CCC(=O)Nc1nc(-c2ccc3c(c2)CC(C)N3S(C)(=O)=O)cs1 (stereo not drawn) | 0%[57.1 µM] | -7% | -7% | -17% | -17%
CC(=O)/C(=C/c1ccccc1)C(=O)Nc1ccccc1C | 45µM* | -1% | -8% | 10% | 14µM*
Cc1ccc(S(=O)(=O)c2nc(-c3ccco3)oc2SCC(=O)NCC2CCCO2)cc1 (stereo not drawn) | 35µM* | 3% | 21% | 5% | .
COc1cc(=O)n2c(c1C(=O)NCc1ccco1)CCN(Cc1ccc3nsnc3c1)CC2 | . | . | . | . | -15%
CCOc1ccc(CCNC(=O)C2CCN(C(=O)N3CC(CC)Oc4ccc(C)cc43)CC2)cc1 (stereo not drawn) | -2% | -1% | . | . | 28µM*
Cc1cccc(CN2CCc3c([nH]c4ccccc34)C2C(C)(C)C)n1 (stereo not drawn) | 16µM* | -9% | -11% | -11% | -3%
COc1ncccc1C(=O)N1CCOc2ccc(C(O)C(c3ccccc3)c3ccccc3)cc2C1 (stereo not drawn) | . | . | . | . | 5%
CCOC(=O)c1[nH]c(C)c(CCC(=O)Nc2cc(Cl)ccc2C)c1C | -2% | -5% | . | . | 5%
CSc1nc2c(cnn2-c2ccc(C)c(C)c2)c(=O)[nH]1 | -28% | ? | -20% | -1% | -8%
O=C(NCC1CCCO1)c1nn2c(C(F)(F)F)cc(-c3ccc(Br)o3)nc2c1Br (stereo not drawn) | 16µM* | -2% | -14% | 0% | -26%
CCOC(=O)c1sc2nc(-c3ccco3)c3c(c2c1N)CC(C)(C)OC3 | 0.89µM* | -11% | 34% | -8% | ?
CC(=O)N1CCN(c2ccc(S(=O)(=O)N3CCCCC3)cc2[N+](=O)[O-])CC1 | . | . | 45% | -4% | -28%
O=C(N/N=C/c1c(O)n(C2CCCCC2)c(=S)[nH]c1=O)c1ccccc1 | -30% | -12% | -30% | 98% | -15%
O=C(NCC#CCOCc1ccccc1)c1ccccc1 | 7.1µM* | -3% | -27% | 26% | 1%
COc1ccc(CC(=O)Nc2cccc(-c3nnc(-c4cccc(C)c4)o3)c2)cc1OC | 7% | ? | 146% | 0% | 40µM*
CC1=C(C(=O)Nc2ccccc2)C(c2ccccc2)n2nc(-c3ccco3)nc2N1 (stereo not drawn) | 0% | 22% | . | . | -27%
COc1cc(CCC(=O)Nc2ccc(S(=O)(=O)N3CCCC3)cc2)cc(OC)c1OC | 0% | -11% | -4% | -5% | -22%
CCOC(=O)c1c(NC(=O)c2cc(-c3ccccc3OC)on2)sc(C)c1C | -7% | -5% | . | . | 12%
Cc1ccc(S(=O)(=O)CCC(=O)NCc2ccco2)cc1 | 40µM* | 0% | -29% | 1% | 2%
COc1ccc(C(=O)c2ccccc2)cc1CN1CCOCC1 | . | . | . | -7% | 10%
SMILES | Sm TGR block | AmpC detergent | AmpC inh no detg | AMA1 RON2 block | FMDV inh
Cc1ccc2cc(CN(C(=O)c3ccc4c(c3)OCO4)C3CC3)c(N(C)C)nc2c1 | . | . | . | . | 2%
O=C(COc1ccccc1)NCCSCc1ccco1 | 25µM* | -3% | -18% | -13% | 23%
Cc1c(C(=O)OCCOc2ccccc2)[nH]c2c1C(=O)CC(c1ccccc1Cl)C2 (stereo not drawn) | 1% | 19% | . | . | ?
COc1ccc2c(c1)CCc1c(C(=O)Nc3c(C)nn(Cc4ccc(Cl)cc4)c3C)noc1-2 | -26% | 12% | . | . | -26%
CC(C)Sc1nc(SCC(=O)NCc2ccco2)c2c3c(sc2n1)COC(C)(C)C3 | 28µM* | -13% | 21% | -13% | ?
CC(=O)N(Cc1ccc(F)cc1)C1=C(NCc2ccccc2)C(=O)c2ccccc2C1=O | -12% | -1% | 49% | ? | 35µM*
Cc1ccc(OCc2cc(=O)n3ccsc3n2)c(NC(=O)c2ccco2)c1 | 0% | -2% | . | . | -17%
CP(=O)(Nc1cc(Cl)ccc1Cl)c1nc2c(s1)CCCC2 (stereo not drawn) | 8.9µM* | -12% | 30% | -8% | -3%
COCCCn1c(C)cc(C(=O)CN2c3cccc4cccc(c34)S2(=O)=O)c1C | 22µM* | 0% | 25% | -9% | -1%
COC(=O)c1cc(NC(=O)c2c(-c3ccccc3)noc2C)ccc1N1CCOCC1 | -3% | 1% | 51% | 13% | -9%
COc1ccc2c(=O)c3c(=O)n(Cc4ccco4)c(-c4cc(OC)c(OC)c(OC)c4)nc3oc2c1 | ? | -2% | -13% | -2% | 4%
Cc1ccc(CNC(=O)c2ccc(Br)o2)cc1 | -4% | 5% | -4% | -9% | .
CCOC(=O)C1=CC[C@@H](c2cccc(Br)c2)N(S(=O)(=O)c2ccc(F)cc2)[C@H]1c1cccc(Cl)c1 | . | . | . | -13% | -2%
CS(=O)(=O)c1nc(S(=O)(=O)c2ccc(Cl)cc2)c(NCc2ccccn2)s1 | 35µM* | ? | -23% | 5% | 4%
COc1ccc(O)c(/C=N/n2c(-c3ccco3)csc2=Nc2cccnc2)c1 | -16% | -6% | -9% | 43% | ?
CCOC(=O)c1c(C)n(C)c2ccc(O)c(CN3CCN(C)CC3)c12 | 35µM* | ? | -7% | -6% | .
Cc1cc(C)n(CC(=O)N2CCC(n3c(C(C)C)nc4cccnc43)CC2)n1 | . | . | . | . | -1%
CN(C)c1ccc(/C=C/C(=O)c2cc(Cl)ccc2O)cc1 | ? | 0% | -27% | 14µM* | 34%
CCN(CC)S(=O)(=O)c1ccc(C)c(N=C=S)c1 | 40µM* | 2% | -6%[11.4 µM] | 24% | -3%
Cc1cc2cc(CNC(=O)c3ccc(Br)o3)ccc2[nH]1 | 40µM* | 2% | -22% | -20% | 27%
COc1ccc(OC)c(C(c2c(O)nc(SC)[nH]c2=O)c2c(O)nc(SC)[nH]c2=O)c1 | 1.4µM* | -9% | -9% | 14% | -22%
